# Compounds with a hit are over-represented: about 3.5% of the library has one in this group of screens.
# M1 ag: activates human CHRM1 receptor; CHO-K1 hM1, Fluo-8 calcium fluorescence, agonist mode; 0% DMSO, 100% acetylcholine EC100; actives 0.33% (n = 360,000); AID 588814; activation, % at 3 µM; P11229;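 active means activation above the run's mean compound activation plus 3 SD, cut at about 16% in these data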;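 further: peak over basal fluorescence ratio within a 140 s kinetic read after compound addition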
# M1 PAM: human CHRM1 positive allosteric modulation | CHO-K1 hM1, Fluo-8 calcium fluorescence, ACh EC20; 0% = ACh EC20, 100% = maximal ACh | actives 0.088% (n = 360,000) | P11229 | activation, % at 3 µM | AID 588819; in the data active means activation above about 19%, passing the limit was not always enough
# Myeloid diff 2: compounds promoting myeloid differentiation; ER-HoxA9 myeloid progenitors, lysozyme-GFP differentiation, flow cytometry; calls only at 10 µM; actives 1% (n = 360,000); AID 624256;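 active means normalized GFP-positive differentiation at or above the plate's own cutoff, the solvent-only control mean plus 3 SD; inconclusive means no clear call, values can overlap the other calls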;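 further: cells exposed to compound for four days before flow analysis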
# ATG4B inh: blocks human ATG4B protease cleavage of LC3 substrate | Q9Y4P1 | ATG4B cleavage of LC3-PLA2, NBD-HPC fluorescence, 1 h | inhibition, % at 8.33 µM | actives 0.51% (n = 340,000); in the data active means inhibition above about 40%
# Target sequence (Q9Y4P1 whole entry, looked up): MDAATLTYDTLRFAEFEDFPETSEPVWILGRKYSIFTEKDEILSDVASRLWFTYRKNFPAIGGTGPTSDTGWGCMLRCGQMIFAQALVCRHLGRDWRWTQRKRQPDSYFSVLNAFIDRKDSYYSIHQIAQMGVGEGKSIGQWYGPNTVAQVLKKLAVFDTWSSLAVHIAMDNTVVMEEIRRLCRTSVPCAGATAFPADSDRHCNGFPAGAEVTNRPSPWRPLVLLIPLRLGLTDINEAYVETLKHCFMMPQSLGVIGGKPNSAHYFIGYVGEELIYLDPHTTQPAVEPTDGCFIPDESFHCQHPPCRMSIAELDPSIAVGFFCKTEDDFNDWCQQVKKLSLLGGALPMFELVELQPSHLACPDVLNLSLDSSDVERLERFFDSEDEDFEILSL
# SKN-1 block: C. elegans SKN-1 inhibition | C. elegans VP596 Pgst-4::GFP/RFP ratio, acrylamide-induced, 24 h | inhibition, % at 21.8 µM | actives 0.49% (n = 360,000) | AID 624304;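 active means interference check ratio from 0.5 to 1.5 plus GFP to RFP signal ratio inhibition reaching or exceeding a fixed threshold, cut at about 30% in these data, passing the limit was not always enough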
# M1 antag: blocks human M1 muscarinic receptor; CHO-K1 hM1, Fluo-8 calcium fluorescence, ACh EC80 antagonist; inhibition, % at 3 µM; actives 1.3% (n = 360,000); AID 588852; P11229;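 active means percent inhibition above its own plate's cutoff, namely the mean of that plate's compound wells plus 3 SD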;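 further: peak over basal fluorescence ratio during 140 s after agonist addition; 0% = ACh EC80 plus DMSO and 100% = DMSO alone without agonist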
# Myeloid diff: myeloid differentiation induction. ER-HoxA9 myeloid progenitors, GFP/Mac1 double-positive flow. actives 2% (n = 2,300). calls only. shares compounds with Myeloid diff 2;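 active means share of green or green-and-red cells above 9 and 9% in run 1 or 4 and 3% in run 2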
# GFP autofluor: counter-screen for myeloid differentiation promoters: compound fluorescence; shares compounds with Myeloid diff 2; ER-HoxA9 myeloid progenitors, no estrogen, GFP autofluorescence flow cytometry; vehicle wells 0%, positive control 100%; fluorescence response, % (test concentration not listed); actives 7.4% (n = 2,300); AID 651707;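 active means over 5% cells positive for green fluorescent reporter, or over 2% positive for both it and APC stain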;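 further: range taken on the double positive population between DMSO and positive control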
# Starred values were filed as active, the others as inactive; i = inactive; ? = inconclusive; · = not tested or not shown; + = active, no number.
SMILES,M1 ag,M1 PAM,Myeloid diff 2,ATG4B inh,SKN-1 block,M1 antag,Myeloid diff,GFP autofluor
N#C/C(=C\c1ccc(N2CCOCC2)o1)c1ccccc1,-3,-2,·,-12,19,-12,·,·
COc1cc(OC)c(C(=O)OCC(=O)Nc2ccc(N3CCOCC3)cc2)cc1OC,1,6,i,-4,-6,-16,·,·
Cc1ccccc1OCCSc1nc2ccccc2n1CCC(=O)O,-5,-3,i,-2,12,0,·,·
Cc1cc(C)n(-c2nc3ccccc3nc2N2CCC(C)CC2)n1,-9,-5,i,3,21,10,·,·
O=C(NCc1ccco1)c1ccc2c(=O)n(-c3ccccc3)c(=O)n(Cc3cccc(F)c3)c2c1,2,16,+,·,2,-10,i,0
COc1ccccc1-n1cnc2cc(NC(=O)c3ccco3)ccc21,-4,-3,+,-3,7,5,i,0
CC(CN1CCN(C/C=C/c2ccccc2)CC1)c1ccccc1 (centres undefined),-9,-7,i,-1,12,-4,·,·
CC1=C(C(=O)N(C(C)C)C(C)C)CC(CC(=O)NCCc2ccccn2)C(=O)N1Cc1ccc(C(C)(C)C)cc1 (centres undefined),-5,1,i,·,-11,-22,·,·
CCOP(=O)(OCC)/C(C#N)=C/c1ccc([N+](=O)[O-])cc1,0,-4,i,-5,2,5,i,0
Cc1ccc(-c2noc(CN(C(=O)CCN3C(=O)c4ccccc4C3=O)C(C)C)n2)cc1,-8,-1,+,7,-47,1,i,0
COc1cc2oc(=O)cc(CN3CCN(c4ccccc4F)CC3)c2cc1Cl,-1,-4,i,·,4,-15,·,·
C=CCN(CC=C)C(=O)C1c2ccccc2Oc2ccccc21,-7,-10,i,·,10,13,·,·
O=c1c(=Nc2ccccc2O)c(=O)c2ccccc12,-8,6,+,0,-1,4,i,0
CCN(CC)c1ccc(C=C(c2nnnn2-c2ccc(C)cc2)c2nnnn2-c2ccc(C)cc2)cc1,-3,-1,i,-3,15,5,i,2
COc1ccccc1-c1cnc(C(O)c2ccc(C)cc2)[nH]1 (centres undefined),0,12,i,·,-8,-19,·,·
Cc1ccc(S(=O)(=O)N2CCN=C2SCc2ccccc2)cc1,-9,-1,i,-5,8,3,·,·
CCc1ccc(-c2nc(SCC(=O)N3CCOCC3)n[nH]2)cc1,-2,7,+,4,-4,-5,i,14*
O=C(Nc1ccccc1N1CCOCC1)C1=NN(c2c(F)c(F)cc(F)c2F)C(=O)CC1,-3,1,i,-25,-5,-4,·,·
Cc1cc(-c2cccs2)c2c(n1)sc1c(=O)[nH]c(=O)[nH]c12,2,13,i,-7,9,-5,i,36*
COc1ccc2c(C)nc(Nc3nc(C)cc(C)n3)nc2c1,-5,6,i,-3,-3,1,i,35*
CC1(C)CC(=O)C(C=Nc2ccc(C(=O)c3ccccc3)cc2N=CC2=C(O)CC(C)(C)CC2=O)=C(O)C1,5,-2,+,16,-3,13,i,0
CCCCNC(=O)C1(C)CCCCN1C(=O)c1cc(C)n(C(C)(C)C)n1 (centres undefined),-2,7,i,·,-1,-9,·,·
c1cc(-c2cc3nc(NC4CCCCC4)ccn3n2)ccc1OCCN1CCOCC1,1,-10,i,·,8,14,i,1
CCN(CC)c1ccc(CNc2nnnn2C)cc1,-10,-30,i,1,4,60*,·,·
O=C(NCc1cccs1)c1ccc(CS(=O)(=O)c2ccc(Cl)cc2)o1,5,8,+,5,0,-8,i,0
Cc1cc(C(=O)O)ccc1N/C=C1\CCCC(C)C1=O (centres undefined),-3,3,i,-4,-4,-6,·,·

# From PubChem
